Only some compounds are listed: those with a hit (about 19% of all), similar ones and a draw of the others.
Giardia kill – kills Giardia lamblia; activity change, % at 7.66 µM, hits read low; 340,000 tested, 0.15% active; Giardia lamblia trophozoite viability; AID 540267; in the data active = activity change below about -80%; inconclusive = between about -30% and that limit;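 also: parasites exposed to compound for two days anaerobically before the ATP read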
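Giardia lamblia trophozoites (100 cells/well) were incubated with compounds for 48 h at 37 deg C under anaerobic conditions. Viability was read as ATP content by one-step luminescence after 15-30 min at room temperature.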
TDP1 cell CPT – growth inhibition of DT40 Tdp1-/-;hTDP1 cells with camptothecin (screen for TDP1 inhibitors); Potency, µM (titrated, usually from 46.2 µM), usual class: inhibitors; 420,000 tested, 12% active; chicken DT40 Tdp1-/-;hTDP1 cells + 20 nM CPT, ATP luminescence, 48 h; also: nearly all actives have a fitted effect of over 55% in size
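Cell growth measured by CellTiter-Glo luminescence after a minimum 48 h, 37 C compound exposure with 20 nM CPT in Tdp1-knockout DT40 cells stably expressing hTDP1, seeded 400/well; qHTS titration format.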
TDP1 cell noCPT – qHTS for Inhibitors of human tyrosyl-DNA phosphodiesterase 1 (TDP1): qHTS in cells in absence of CPT. DT40 Tdp1-/- hTDP1 cells, no CPT, ATP luminescence, 48 h. Potency, µM (titrated, usually from 46.2 µM), usual class: inhibitors. 420,000 tested, 15% active. AID 686978, 2013; also: nearly all actives have a fitted effect of over 55% in size
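Camptothecin absent (DMSO only). Human TDP1-complemented DT40 knockout cells, 400 cells/well, 37 °C for minimum 48 hr; ATP measured via CellTiter-Glo, 30 min dark incubation, luminescence.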
IL1B secr inh – inflammasome signaling inhibition, IL-1 beta readout | THP-1 LPS/ATP IL-1B secretion, AlphaLISA, 16 h; hits give low values | activity change, % at 57.5 µM | 360,000 tested, 4.7% active | AID 743279; in the data active = activity change below about -50%; inconclusive = mostly about -30% to -49%
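THP-1 cells pretreated 1 hr with compounds (up to 57.5 uM final), then stimulated with LPS (250 ng/mL final) plus ATP (1.25 mM final); secreted IL-1B measured by AlphaLISA after 16 hr, decreased signal indicating inhibition.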
TDP1 block – blocks human tyrosyl-DNA phosphodiesterase 1. Q9NUW8. recombinant TDP1, AlphaScreen DNA substrate cleavage. Potency, µM (highest dose often 130 µM), actives largely listed as inhibitors. 350,000 tested, 0.28% active. AID 485290; also: nearly all actives have a fitted effect of over 40% in size
Target sequence (Q9NUW8 whole entry, looked up): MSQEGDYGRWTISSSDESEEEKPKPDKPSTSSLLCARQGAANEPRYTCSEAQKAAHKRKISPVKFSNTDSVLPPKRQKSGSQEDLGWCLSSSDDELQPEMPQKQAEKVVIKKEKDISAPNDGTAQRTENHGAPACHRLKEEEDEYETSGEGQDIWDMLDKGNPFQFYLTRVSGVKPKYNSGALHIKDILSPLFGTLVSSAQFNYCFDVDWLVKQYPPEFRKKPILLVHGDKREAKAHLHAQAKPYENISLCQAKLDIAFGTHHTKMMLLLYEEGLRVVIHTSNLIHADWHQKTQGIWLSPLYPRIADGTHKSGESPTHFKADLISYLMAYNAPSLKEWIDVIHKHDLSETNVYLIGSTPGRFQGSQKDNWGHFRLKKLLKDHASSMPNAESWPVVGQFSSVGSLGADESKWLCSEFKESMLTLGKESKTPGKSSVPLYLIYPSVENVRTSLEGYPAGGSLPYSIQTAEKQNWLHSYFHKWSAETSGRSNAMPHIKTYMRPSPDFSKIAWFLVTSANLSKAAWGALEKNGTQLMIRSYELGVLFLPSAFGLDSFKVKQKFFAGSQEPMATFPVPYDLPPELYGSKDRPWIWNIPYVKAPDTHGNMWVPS
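Steps: enzyme plus compound, 15 min RT; add biotin/phosphotyrosine-FITC oligonucleotide (15 nM final), react 5 min; add donor/acceptor beads (10 ug/ml final), 10 min; read AlphaScreen. Tdp1 at 1 nM final.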
ELG1 repair inh – inhibitors of ELG1-dependent DNA repair in HEK293T cells; Potency, µM (titrated, usually from 46.1 µM), most hits filed as inhibitors; 330,000 tested, 2.3% active; HEK293T ELG1-luciferase reporter, luminescence, 16 h; DNA damage induced by 5-fluorouridine; AID 504467; also: nearly all actives have a fitted effect of over 55% in size
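Quantitative HTS, concentration-response format. 2,000 cells/well co-treated with 5-fluorouridine and compound, 16 hr in 5% CO2 at 37 °C; ONE-Glo luminescence read after 30 min.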
A number is an active result. Unless noted, calls follow the shape of the dose curve; as a rule, active = well fitted curve in the direction sought with a large enough effect; inconclusive = small, poorly fitted or top-dose-only effect, or another doubt; inactive = no such curve, though single readings can be large; an effect the other way counts as inactive or inconclusive.

`Cc1ccc(C(=O)N/N=C/c2ccc(-c3ccccc3[N+](=O)[O-])o2)cn1` gave Giardia kill inactive, TDP1 cell CPT 21µM, TDP1 cell noCPT inconclusive, IL1B secr inh inactive, TDP1 block inactive and ELG1 repair inh inactive.
`CC1(C)CC(=O)C(C(C#Cc2ccccc2)C2=C(O)CC(C)(C)CC2=O)=C(O)C1` gave Giardia kill inactive, TDP1 cell CPT 6.51µM, TDP1 cell noCPT 9.2µM, IL1B secr inh -99.5, TDP1 block inactive and ELG1 repair inh inactive.
Screening O=C(c1ccc(F)cc1)N1c2ncnn2C2(CCCCC2)[C@@H]2CCCC[C@@H]21 returned TDP1 cell CPT inconclusive, TDP1 cell noCPT 21µM and TDP1 block inactive.
Screening CCc1cccc(C)c1NC(=S)N(Cc1cccnc1)Cc1ccco1 returned Giardia kill inactive, TDP1 cell CPT inactive, TDP1 cell noCPT inconclusive, IL1B secr inh inactive, TDP1 block inactive and ELG1 repair inh inactive.
`COC(=O)c1ccccc1NC(=O)NCc1ccc2c(c1)CCN2C(=O)c1ccccc1` gave TDP1 cell CPT 23.1µM, TDP1 cell noCPT 16.4µM and TDP1 block inactive.
Screening O=C(CCCSc1nc2ccccc2[nH]1)N1CCN(c2ccccc2)CC1 returned Giardia kill inactive, TDP1 cell CPT inconclusive, TDP1 cell noCPT inconclusive, IL1B secr inh inactive, TDP1 block inactive and ELG1 repair inh 23µM.
Screening O=C(c1noc2c1CCCCC2)N1CCN(c2ccc(Cl)cc2)CC1 returned TDP1 cell CPT inconclusive, TDP1 cell noCPT inconclusive and TDP1 block inactive.
For CCN1CCN(C(=O)c2ccc3c(c2)c(C)c(C)n3Cc2ccccc2)CC1 the results were Giardia kill inactive, TDP1 cell CPT inconclusive, TDP1 cell noCPT inactive, IL1B secr inh inactive, TDP1 block inactive and ELG1 repair inh inactive.
`Cc1ccc(C)c(Cn2c3ccccc3c3cnn(CC(=O)NC4CCCCCC4)c(=O)c32)c1` gave TDP1 cell CPT inconclusive, TDP1 cell noCPT 13µM and TDP1 block inactive.
Screening CC(C)(C)[C@]1(O)CCN2CC3c4ccccc4CCc4cccc(c43)[C@@H]2C1 (some centres not stated) returned TDP1 block inactive.
For COc1ccc(Cl)cc1N(CC(=O)N1CCCC1)S(C)(=O)=O the results were Giardia kill inactive, TDP1 cell CPT inactive, TDP1 cell noCPT inactive, IL1B secr inh inactive and ELG1 repair inh inactive.
For C=CCOC(=O)N[C@@H](c1ccc(Br)cc1)C(C(C)=O)C(C)=O the results were TDP1 block inactive.
O=c1ccc(-c2ccccc2)nn1Cc1ccccc1F was read as Giardia kill inactive, TDP1 cell CPT inactive, TDP1 cell noCPT inactive, IL1B secr inh -62, TDP1 block inactive and ELG1 repair inh inactive.
For O=C1N[C@@H](Cc2c[nH]c3ccccc23)COC(=O)[C@H](Cc2ccc(F)cc2)C/C=C\C[C@H]1CC(=O)N(CCO)Cc1ccccc1 the results were Giardia kill inactive, TDP1 cell CPT 13µM, TDP1 cell noCPT 16µM, IL1B secr inh inactive, TDP1 block inactive and ELG1 repair inh inconclusive.
`Cn1c(=O)c2cc(NC(=O)CC(C)(C)C)ccc2n1-c1ccccc1F` gave TDP1 cell CPT inconclusive, TDP1 cell noCPT 23µM and IL1B secr inh inactive.
For COc1cccc(Cn2c(=O)c(-c3cc(F)cc(F)c3)nc3cnc(N4CCN(C)CC4)nc32)c1 the results were TDP1 cell CPT inactive and TDP1 cell noCPT inactive.
For CCOC(=O)C1=CC[C@@H](c2cccc(C)c2)N(S(=O)(=O)c2ccc(C)cc2)[C@H]1C(=O)OCC the results were Giardia kill inactive, TDP1 cell CPT 15µM, TDP1 cell noCPT 16µM, IL1B secr inh inactive, TDP1 block inactive and ELG1 repair inh inactive.
Screening COc1cccc(C2CCCN2Cc2nc(-c3cnccn3)no2)c1 (configuration not stated) returned Giardia kill inactive, TDP1 cell CPT inactive, TDP1 cell noCPT inactive, IL1B secr inh inactive, TDP1 block inactive and ELG1 repair inh inactive.

Screening results: PubChem, National Center for Advancing Translational Sciences (NCATS)
